# Screens (PubChem)
# This is a sample that favours compounds with a hit; in the whole collection about 2.9% have one here.
# Wnt act: Wnt/beta-catenin pathway activation. Wnt/beta-catenin reporter cell assay, activator, plate reader. activation, % at 9.35 µM. 300,000 tested, 1.2% active. AID 743398; in the data active = activation above about 30%, passing the limit was not always enough; inconclusive = no clear call, values can overlap the other calls;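 note: 0% = neutral control wells and 100% = positive control wells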
# PvdQ inh: P. aeruginosa PvdQ acylase inhibition | purified PvdQ acylase, fluorescence plate reader | 340,000 tested, 0.063% active | inhibition, % at 10 µM; in the data active = inhibition above about 30%, passing the limit was not always enough; inconclusive = no clear call, values can overlap the other calls;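 note: 0% = vehicle neutral wells and 100% = reference inhibitor wells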
# Glyco luc inh: blocks N-linked glycosylation in D54 reporter cells. D54 ERlucT glycosylation luciferase reporter, 24 h; percent of 100 nM tunicamycin response. reporter increase, % at 12.5 µM. 360,000 tested, 0.23% active;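 active = mean luciferase reporter signal, scaled so untreated is 0 and the glycosylation-blocking control 100, at or above a set limit in every replicate; inconclusive = mean reaches the limit but not every replicate does; inactive = mean below the limit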;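 note: luciferase carries N-glycosylation sites so blocking glycosylation raises the light; 0% = median of neutral control wells and 100% = median of 100 nM tunicamycin wells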
# Vif inh: HIV Vif inhibition | HEK293T cells, Vif self-association by quenched fluorescence, imaging, 24 h | inhibition, % at 7.49 µM | 340,000 tested, 0.35% active | AID 602346; in the data active = inhibition above about 50%, passing the limit was not always enough; inconclusive = no clear call, values can overlap the other calls; inactive = below about 31%
# esBAF inh: blocks esBAF chromatin remodeling in mouse ES cells | Bmi1-luciferase knock-in reporter, 24 h; 100% = twice the neutral-well signal | reporter increase, % at 12.5 µM | 350,000 tested, 2% active | AID 602393; in the data active = activation above about 40%; inconclusive = no clear call, values can overlap the other calls;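 note: 0% = median of the plate's neutral control wells and 100% = double that signal; a rise in the Bmi1 reporter signal indicates esBAF inhibition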
# MITF TRPM1 HTS: activators of MITF-driven TRPM1 promoter activity in SK-MEL-5 cells | SK-MEL-5 TRPM1-promoter luciferase, 24 h; % of positive control, neutral wells = 0 | activation, % at 12.5 µM | 300,000 tested, 0.75% active | AID 588334;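 active = mean activation of at least 80% with every replicate also reaching 80%; inconclusive = mean reaches 80% but some replicate falls short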;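 note: 0% = neutral control wells and 100% = parthenolide positive control wells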
# * marks the source's active call; other numbers are inactive results; ? = inconclusive; · = not tested or not shown; ! = not confirmed by another sample.
SMILES,Wnt act,PvdQ inh,Glyco luc inh,Vif inh,esBAF inh,MITF TRPM1 HTS
O=C(NCCCCCCNC(=O)c1ccccc1O)c1ccccc1O,-0.4,-1.8,1.8,-6.3,6.3,-10.8
Cc1ccc(C(=O)Oc2cccc(-n3cnnn3)c2)cc1,5.9,-12.6,0.6,4.3,·,111.8*
CO[C@@H]1CN(C)C(=O)c2cc(NC(=O)C3CC3)ccc2OC[C@H](C)N(Cc2ccc(F)cc2)C[C@H]1C,·,·,·,·,5.9,·
CCCN(C)C[C@@H]1Oc2cc(C#Cc3ccccc3OC)ccc2S(=O)(=O)N([C@H](C)CO)C[C@@H]1C,·,·,·,·,-8.5,·
COc1cc2cnc(-c3ccsc3)cc2cc1OC,-2.3,-4.1,1.9,-1.0,11.0,-14.8
NS(=O)(=O)c1cc(C(=O)Nc2ccc3c(c2)CCC3)ccc1Cl,-2.6,-1.6,0.6,-2.8,77.0*,113.4*
Clc1ccc(C2Nc3cccc4cccc(c34)N2)cc1Cl,4.2,-18.9,3.1,57.9*,0.3,·
C[C@H](CO)N1C[C@H](C)[C@H](CN(C)C(=O)Cc2ccccc2)Oc2cc(-c3ccccc3)ccc2S1(=O)=O,·,·,·,·,0.4,·
Cc1csc(=N)n1-c1ccc(Cl)cc1,-1.1,-2.8,0.1,?,63.5*,96.8*
CCN(CC)c1ccc2cc(C(C)=O)c(=O)oc2c1,27.6,-1.9,2.6,7.8,·,12.3
O=C(c1ccc(Cn2c(=S)[nH]c3ccc(N4CCOCC4)cc3c2=O)cc1)N1CCN(c2ccc(F)cc2)CC1,21.2,5.1,-3.8,-8.1,·,39.3
Cc1cc(/C=C2\SC(=S)N(Cc3ccco3)C2=O)c(C)n1-c1cccnc1,·,10.7,-10.6,187.1*,43.4*,·
Cc1csc(NC(=O)c2ccc3nc[nH]c3c2)n1,36.3*,-15.9,-10.6,3.7,-11.4,19.0
Cc1cc(-c2nnc(-c3cccc(Cl)c3)o2)no1,52.6*,7.0,-0.8,7.0,·,·
COCC#Cc1cnc2c(c1)C(=O)N([C@@H](C)CO)C[C@H](C)[C@H](CN(C)C(=O)Nc1cc(F)ccc1F)O2,·,·,·,·,7.1,·
C[C@@H]1CN([C@@H](C)CO)C(=O)c2cccc(NC(=O)Nc3ccc(F)cc3)c2O[C@H]1CN(C)CC1CC1,·,·,·,·,9.0,·
Cc1noc(C)c1S(=O)(=O)Nc1ccc2c(c1)C(=O)N([C@@H](C)CO)C[C@@H](C)[C@@H](CN(C)S(=O)(=O)c1ccc(F)cc1)OCCCC[C@@H](C)O2,·,·,·,·,-1.6,·
COCC(=O)Nc1ccc2c(c1)OC[C@@H](C)N(Cc1ccccc1F)C[C@@H](C)[C@H](OC)CN(C)C2=O,·,·,·,·,-0.2,·
CC(=O)N/C(N)=N/c1nc(=O)c2ccccc2s1,29.2,-3.4,-1.6,10.2,·,·
COc1ccc(NC(=O)Nc2ccc3c(c2)CC(=O)N([C@@H](C)CO)C[C@H](C)[C@H](CN(C)C(=O)Nc2ccc(OC)cc2)O3)cc1,·,·,·,·,-6.7,·
Cc1nn2c(N)c(-c3ccccc3)cnc2c1-c1ccc(Cl)cc1,16.6,-8.0,2.1,-4.3,?,101.1*
CCN(CC)c1ccc2cc(C(N)=O)c(=N)oc2c1,1.0,9.6,4.0,18.4,·,12.6
Cc1ccc(S(=O)(=O)Nc2cccc3c2O[C@@H](CN(C)C(=O)Nc2ccc4c(c2)OCO4)[C@H](C)CN([C@@H](C)CO)C3=O)cc1,0.7,15.8,0.4,-1.2,59.9*!,-1.2
C[C@H](CO)N1C[C@H](C)[C@@H](CN(C)S(=O)(=O)c2ccc(Cl)cc2)Oc2ccc(NC(=O)Nc3ccccc3)cc2C1=O,·,·,·,·,1.2,·
COc1ccc(/C=C2/SC(=S)N(CCCC(=O)Nc3cccc(O)c3)C2=O)cc1,6.1,13.1,1.0,-20.9,-62.5,-6.6
SMILES,Wnt act,PvdQ inh,Glyco luc inh,Vif inh,esBAF inh,MITF TRPM1 HTS
CCN1CCc2c(sc(NC(=O)C3COc4ccccc4O3)c2C(N)=O)C1 (stereo not drawn),11.7,-7.5,-8.5,6.1,25.9,86.3*
O=Cc1ccc(OCc2ccc3c(c2)OCO3)cc1,16.2,-3.1,-9.1,-1.0,3.5,·
CCN(CC)c1ccc2cc(C(N)=O)c(=O)oc2c1,15.8,6.8,2.3,131.6*,?,28.1
COc1ccc(C(O)c2nc(-c3ccc4ccccc4c3)cs2)cc1 (stereo not drawn),1.5,·,-1.0,-10.9,58.0*,·
Cc1ccc(NC(=O)c2cc(S(=O)(=O)N3CCCCC3)ccc2N2CCOCC2)cc1S(=O)(=O)N(C)C,-7.2,-13.9,-3.7,51.7*,5.5,6.8
CCN(CC)S(=O)(=O)c1ccc2c(c1)nc(-c1ccccn1)n2C,16.9,4.2,-1.8,-3.4,60.1*,·
CCc1ccc(S(=O)(=O)Nc2cccc(-c3ccc4nnc(C)n4n3)c2)s1,4.3,-11.4,10.1,-0.7,-6.3,6.8
C(=C\c1cc(/C=C/c2ccccc2)ncn1)/c1ccccc1,37.1*,-0.3,9.4,9.8,54.8*,19.3
